# “And” between values parts separate entries of the source, which are not always exact repeats. Equal entries are not always repeated. Screen size: about 5,500 compounds; about 2,000 (36%) were called active. Not shown: some 18% with an inconclusive outcome. The list shows a part of the results. A number with no mark means an inactive call. Cut-off read from the data, not from the text of the source: active = normalized growth mostly below about 0.91 (no sharp cut-off); inconclusive = no clear call, values can overlap the other calls; inactive = mostly above about 0.92.
# Test: chemical genetic growth profiling, strain panel (AID 1159580);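 note: tested at 20 µM; growth read once vehicle control cultures reached saturation at 30 °C; 1 = growth at the plate median or of vehicle wells; lower values mean less growth of the strain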
# Settings: S. cerevisiae deletion strains, growth OD
structure (smiles),measurement,setting,value
C[C@H]1c2cccc(O)c2C(O)=C2C(=O)[C@]3(O)C(O)=C(C(N)=O)C(=O)[C@@H](N(C)C)[C@@H]3[C@@H](O)[C@@H]21,normalized growth,"locus YAL021C, strain ccr4, hits give low values",0.991
same,normalized growth,"locus YAL026C, strain drs2, hits give low values",0.978
same,normalized growth,"locus YAL030W, strain snc1, hits give low values",0.976
same,normalized growth,"locus YBL061C, strain skt5, hits give low values",0.995
same,normalized growth,"locus YBR009C, strain hhf1, hits give low values",0.958
same,normalized growth,"locus YBR021W, strain FUR4, hits give low values",0.884
same,normalized growth,"locus YBR023C, strain chs3, hits give low values",0.987
same,normalized growth,"locus YBR171W, strain sec66, hits give low values",0.956
same,normalized growth,"locus YBR229C, strain ROT2, hits give low values",1
same,normalized growth,"locus YBR231C, strain swc5, hits give low values",0.979
same,normalized growth,"locus YBR279W, strain paf1, hits give low values",0.988
same,normalized growth,"locus YCL011C, strain gbp2, hits give low values",0.971
same,normalized growth,"locus YCL016C, strain dcc1, hits give low values",1.02
same,normalized growth,"locus YCL029C, strain bik1, hits give low values",0.953
same,normalized growth,"locus YCL069W, strain vba3, hits give low values",0.956
same,normalized growth,"locus YCR088W, strain abp1, hits give low values",0.985
same,normalized growth,"locus YDL005C, strain med2, hits give low values",0.998
same,normalized growth,"locus YDL035C, strain GPR1, hits give low values",0.963
same,normalized growth,"locus YDL040C, strain nat1, hits give low values",0.975
same,normalized growth,"locus YDL074C, strain BRE1, hits give low values",0.963
same,normalized growth,"locus YDL101C, strain DUN1, hits give low values",0.984
same,normalized growth,"locus YDL185W, strain tfp1, hits give low values",0.954
same,normalized growth,"locus YDL192W, strain arf1, hits give low values",0.966
same,normalized growth,"locus YDR001C, strain nth1, hits give low values",0.984
same,normalized growth,"locus YDR069C, strain doa4, hits give low values",0.973
same,normalized growth,"locus YDR101C, strain arx1, hits give low values",1.01
same,normalized growth,"locus YDR137W, strain rgp1, hits give low values",0.962
same,normalized growth,"locus YDR159W, strain sac3, hits give low values",0.951
same,normalized growth,"locus YDR162C, strain NBP2, hits give low values",0.978
same,normalized growth,"locus YDR195W, strain ref2",0.979
same,normalized growth,"locus YDR297W, strain sur2, hits give low values",0.991
same,normalized growth,"locus YDR318W, strain mcm21, hits give low values",0.961
same,normalized growth,"locus YDR334W, strain swr1, hits give low values",0.944
same,normalized growth,"locus YDR335W, strain msn5, hits give low values",0.988
same,normalized growth,"locus YDR388W, hits give low values",0.98
same,normalized growth,"locus YDR392W, strain spt3, hits give low values",0.911
same,normalized growth,"locus YDR502C, strain sam2, hits give low values",0.979
same,normalized growth,"locus YEL003W, strain gim4, hits give low values",0.978
same,normalized growth,"locus YEL037C, strain rad23, hits give low values",0.975
same,normalized growth,"locus YEL061C, strain CIN8 (second series), hits give low values",0.971
same,normalized growth,"locus YEL061C, strain CIN8, hits give low values",0.984
same,normalized growth,"locus YER015W, strain faa2, hits give low values",0.977
same,normalized growth,"locus YER016W, strain bim1, hits give low values",1.01
same,normalized growth,"locus YER110C, hits give low values",0.965
same,normalized growth,"locus YER111C, strain swi4, hits give low values",0.995
same,normalized growth,"locus YER155C, strain BEM2 (second series), hits give low values",0.886
same,normalized growth,"locus YER155C, strain BEM2, hits give low values",1.01
same,normalized growth,"locus YER167W, strain BCK2, hits give low values",0.994
same,normalized growth,"locus YFR010W, strain ubp6, hits give low values",0.955
same,normalized growth,"locus YGL078C, strain dbp3, hits give low values",0.968
same,normalized growth,"locus YGL086W, strain mad1, hits give low values",0.992
same,normalized growth,"locus YGL167C, strain pmr1, hits give low values",0.965
same,normalized growth,"locus YGL173C, strain kem1, hits give low values",0.975
same,normalized growth,"locus YGL227W, strain vid30, hits give low values",0.987
same,normalized growth,"locus YGL240W, strain doc1, hits give low values",0.96
same,normalized growth,"locus YGL248W, strain PDE1, hits give low values",0.854 (active)
same,normalized growth,"locus YGL253W, strain hxk2, hits give low values",0.988
same,normalized growth,"locus YGR135W, strain pre9, hits give low values",0.923
same,normalized growth,"locus YGR229C, strain SMI1, hits give low values",0.983
same,normalized growth,"locus YGR252W, strain gcn5, hits give low values",0.93
same,normalized growth,"locus YHR013C, strain ard1, hits give low values",1.05
same,normalized growth,"locus YHR027C, strain rpn1, hits give low values",0.98
same,normalized growth,"locus YHR030C, strain SLT2, hits give low values",0.996 and 1.03
same,normalized growth,"locus YHR079C, strain IRE1 (second series), hits give low values",0.978
same,normalized growth,"locus YHR079C, strain IRE1, hits give low values",1.03
same,normalized growth,"locus YHR094C, strain hxt1, hits give low values",0.987
same,normalized growth,"locus YHR129C, strain ARP1, hits give low values",0.994
same,normalized growth,"locus YHR142W, strain chs7, hits give low values",0.998
same,normalized growth,"locus YHR200W, strain rpn10, hits give low values",0.97
same,normalized growth,"locus YIL066C, strain RNR3, hits give low values",0.974
same,normalized growth,"locus YIL073C, strain SPO22, hits give low values",0.751
same,normalized growth,"locus YIL125W, strain kgd1, hits give low values",0.983
same,normalized growth,"locus YIR030C, strain dcg1, hits give low values",0.961
same,normalized growth,"locus YJL092W, strain hpr5, hits give low values",0.991
same,normalized growth,"locus YJL095W, strain BCK1 (second series), hits give low values",0.979
same,normalized growth,"locus YJL095W, strain BCK1, hits give low values",0.929 and 1.03
same,normalized growth,"locus YJL115W, strain asf1, hits give low values",0.963
same,normalized growth,"locus YJL129C, strain trk1, hits give low values",0.991
same,normalized growth,"locus YJL134W, strain LCB3, hits give low values",1
same,normalized growth,"locus YJL154C, strain vps35, hits give low values",0.983
same,normalized growth,"locus YJL164C, strain tpk1, hits give low values",0.976
same,normalized growth,"locus YJL166W, strain qcr8, hits give low values",0.944
same,normalized growth,"locus YJL168C, strain set2, hits give low values",0.985
same,normalized growth,"locus YJL187C, strain SWE1 (second series), hits give low values",0.97
same,normalized growth,"locus YJR043C, strain POL32, hits give low values",0.958
same,normalized growth,"locus YJR066W, strain TOR1, hits give low values",0.928
same,normalized growth,"locus YKL009W, strain mrt4, hits give low values",0.967
same,normalized growth,"locus YKL068W, hits give low values",0.986
same,normalized growth,"locus YKL085W, strain MDH1 (second series), hits give low values",0.972
same,normalized growth,"locus YKL085W, strain MDH1, hits give low values",0.972
same,normalized growth,"locus YKL160W, strain elf1, hits give low values",0.992
same,normalized growth,"locus YKL190W, strain CNB1, hits give low values",0.988
same,normalized growth,"locus YKR001C, strain vps1, hits give low values",0.942
same,normalized growth,"locus YKR026C, strain gcn3, hits give low values",0.972
same,normalized growth,"locus YKR091W, strain srl3, hits give low values",0.985
same,normalized growth,"locus YLL001W, strain dnm1, hits give low values",0.974
same,normalized growth,"locus YLL026W, hits give low values",0.991
same,normalized growth,"locus YLL041C, strain sdh2, hits give low values",0.973
same,normalized growth,"locus YLR027C, strain aat2, hits give low values",0.998
same,normalized growth,"locus YLR039C, strain RIC1, hits give low values",0.971
same,normalized growth,"locus YLR058C, strain SHM2, hits give low values",0.976
same,normalized growth,"locus YLR102C, strain apc9, hits give low values",0.968
same,normalized growth,"locus YLR113W, strain HOG1, hits give low values",1.08
same,normalized growth,"locus YLR221C, strain rsa3, hits give low values",0.962
same,normalized growth,"locus YLR258W, strain gsy2, hits give low values",0.978
same,normalized growth,"locus YLR262C, strain YPT6 (second series), hits give low values",0.936
same,normalized growth,"locus YLR262C, strain YPT6, hits give low values",0.967
same,normalized growth,"locus YLR268W, strain sec22, hits give low values",0.955
same,normalized growth,"locus YLR320W, strain mms22, hits give low values",0.944
same,normalized growth,"locus YLR330W, strain CHS5, hits give low values",0.979
same,normalized growth,"locus YLR342W, strain FKS1 (second series), hits give low values",0.859
same,normalized growth,"locus YLR342W, strain FKS1, hits give low values",0.977
same,normalized growth,"locus YLR357W, strain rsc2, hits give low values",0.911
same,normalized growth,"locus YLR370C, strain arc18, hits give low values",0.982
same,normalized growth,"locus YLR371W, strain rom2, hits give low values",0.963
same,normalized growth,"locus YLR384C, strain iki3, hits give low values",1
same,normalized growth,"locus YLR418C, strain cdc73, hits give low values",0.91
same,normalized growth,"locus YML016C, strain PPZ1, hits give low values",0.979
same,normalized growth,"locus YML032C, strain rad52, hits give low values",0.984
same,normalized growth,"locus YML120C, strain ndi1, hits give low values",0.97
same,normalized growth,"locus YML124C, strain tub3, hits give low values",0.993
same,normalized growth,"locus YMR058W, strain fet3, hits give low values",0.947
same,normalized growth,"locus YMR078C, strain ctf18, hits give low values",0.963
same,normalized growth,"locus YMR125W, strain sto1, hits give low values",0.958
same,normalized growth,"locus YMR129W, hits give low values",0.989
same,normalized growth,"locus YMR205C, strain PFK2, hits give low values",0.992
same,normalized growth,"locus YMR223W, strain ubp8, hits give low values",0.922
same,normalized growth,"locus YMR231W, strain pep5, hits give low values",0.989
same,normalized growth,"locus YMR307W, strain GAS1, hits give low values",1.08
same,normalized growth,"locus YNL067W, strain RPL9B, hits give low values",0.939
same,normalized growth,"locus YNL071W, strain lat1, hits give low values",0.975
same,normalized growth,"locus YNL183C, strain NPR1, hits give low values",0.987
same,normalized growth,"locus YNL209W, strain ssb2, hits give low values",0.985
same,normalized growth,"locus YNL233W, strain BNI4, hits give low values",0.939
same,normalized growth,"locus YNL248C, strain rpa49, hits give low values",0.95
same,normalized growth,"locus YNL250W, strain rad50, hits give low values",0.966
same,normalized growth,"locus YNL271C, strain bni1, hits give low values",0.981
same,normalized growth,"locus YNL298W, strain CLA4, hits give low values",0.969
same,normalized growth,"locus YNL307C, strain MCK1, hits give low values",0.973
same,normalized growth,"locus YNL322C, strain KRE1 (second series), hits give low values",0.969
same,normalized growth,"locus YNL322C, strain KRE1, hits give low values",0.991
same,normalized growth,"locus YNR049C, strain mso1, hits give low values",0.984
same,normalized growth,"locus YNR052C, strain pop2, hits give low values",0.979
same,normalized growth,"locus YOL012C, strain htz1",1.14
same,normalized growth,"locus YOL147C, strain pex11, hits give low values",0.988
same,normalized growth,"locus YOR001W, strain rrp6, hits give low values",0.923
same,normalized growth,"locus YOR061W, strain CKA2, hits give low values",0.993
same,normalized growth,"locus YOR069W, strain VPS5, hits give low values",0.998
same,normalized growth,"locus YOR070C, strain gyp1, hits give low values",0.99
same,normalized growth,"locus YOR080W, strain dia2, hits give low values",0.982
same,normalized growth,"locus YOR083W, strain WHI5, hits give low values",1
same,normalized growth,"locus YOR106W, strain vam3, hits give low values",0.965
same,normalized growth,"locus YOR136W, strain idh2, hits give low values",0.98
same,normalized growth,"locus YOR144C, strain elg1, hits give low values",0.995
same,normalized growth,"locus YOR184W, strain ser1, hits give low values",0.939
same,normalized growth,"locus YOR231W, strain MKK1, hits give low values",1.06
same,normalized growth,"locus YOR265W, strain rbl2, hits give low values",0.992
same,normalized growth,"locus YOR270C, strain vph1, hits give low values",0.943
same,normalized growth,"locus YOR290C, strain snf2, hits give low values",1
same,normalized growth,"locus YOR316C, strain cot1, hits give low values",0.973
same,normalized growth,"locus YPL051W, strain arl3, hits give low values",0.993
same,normalized growth,"locus YPL055C, strain LGE1, hits give low values",0.866
same,normalized growth,"locus YPL078C, strain atp4, hits give low values",0.999
same,normalized growth,"locus YPL106C, strain sse1, hits give low values",0.912
same,normalized growth,"locus YPL240C, strain hsp82, hits give low values",0.984
same,normalized growth,"locus YPL241C, strain CIN2, hits give low values",0.998
same,normalized growth,"locus YPL256C, strain CLN2, hits give low values",1.05
same,normalized growth,"locus YPR119W, strain clb2, hits give low values",0.98
same,normalized growth,"locus YPR141C, strain kar3, hits give low values",0.965
same,normalized growth,"locus YPR163C, strain tif3, hits give low values",0.985
same,normalized growth,"locus YPR167C, strain met16, hits give low values",0.982
same,normalized growth,"strain wtn01, hits give low values",0.891 (active)
